# Measured values from the supplement of paper PMC10849652.
# The full data set covers some 7,900 targets. This sample favours those with a hit. About 0.6% of all pairs of compound and target were hits. A number with no mark means an inactive call.
# What was measured:
# Assay in all cases: log2 fold change, soluble protein after heating vs DMSO (PISA); higher = thermal stabilisation; K562 cells, 10 uM, 30 min; active = over 0.2 and 3.5 SD of the protein, either way, in both replicates (recomputed)
# [1] = compound: CS(=O)(=O)c1ccc(-c2cnc(N)c(C(=O)Nc3ccccc3)n2)cc1
# Method in brief: (§1)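 Soluble protein was defined as the supernatant after 21,000xg for 90 min. It came from K562 cells at 2×10^6 cells/mL given 10 μM compound for 30 min, heated in aliquots for 3 min across 48°C-58°C, pooled, and extracted in PBS with 0.5% NP-40 at 4°C, and was quantified by TMTpro 16plex LC-MS/MS with equalised channel sums. Thermal stability against control samples, from duplicates, is reported as log2 fold change.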
# crizotinib = compound: C[C@@H](Oc1cc(-c2cnn(C3CCNCC3)c2)cnc1N)c1c(Cl)ccc(F)c1Cl [crizotinib]
# Method in brief: as §1
# [2] = compound: C[C@@H]1COCCN1C2=NC(=NC(=C2)C3(CC3)S(=O)(=O)C)C4=C5C=CNC5=CC=C4
# Method in brief: as §1
# [3] = compound: C[C@H](C1=CC=C(C=C1)C(=O)NC2=C3C=CNC3=NC=C2)N
# Method in brief: as §1
# duvelisib = compound: C[C@H](Nc1ncnc2nc[nH]c12)c1cc2cccc(Cl)c2c(=O)n1-c1ccccc1 [duvelisib]
# Method in brief: as §1
# gandotinib = compound: Cc1cc(Nc2cc(CN3CCOCC3)c3nc(C)c(Cc4ccc(Cl)cc4F)n3n2)n[nH]1 [gandotinib]
# Method in brief: as §1
# tozasertib = compound: Cc1cc(Nc2cc(N3CCN(C)CC3)nc(Sc3ccc(NC(=O)C4CC4)cc3)n2)n[nH]1 [tozasertib]
# Method in brief: as §1
# [4] = compound: Cc1cc(SCc2sc(-c3ccc(C(F)(F)F)cc3)nc2C)ccc1OCC(=O)O
# Method in brief: as §1
# doramapimod = compound: Cc1ccc(-n2nc(C(C)(C)C)cc2NC(=O)Nc2ccc(OCCN3CCOCC3)c3ccccc23)cc1 [doramapimod]
# Method in brief: as §1
# ispinesib = compound: Cc1ccc(C(=O)N(CCCN)[C@@H](c2nc3cc(Cl)ccc3c(=O)n2Cc2ccccc2)C(C)C)cc1 [ispinesib]
# Method in brief: as §1
# bafetinib = compound: Cc1ccc(NC(=O)c2ccc(CN3CC[C@H](N(C)C)C3)c(C(F)(F)F)c2)cc1Nc1nccc(-c2cncnc2)n1 [bafetinib]
# Method in brief: as §1
# [5] = compound: Cc1cccc(CC(=O)N2CCc3c2ccc(-c2cn(C)c4ncnc(N)c24)c3F)n1
# Method in brief: as §1
# nilotinib = compound: Cc1cn(-c2cc(NC(=O)c3ccc(C)c(Nc4nccc(-c5cccnc5)n4)c3)cc(C(F)(F)F)c2)cn1 [nilotinib]
# Method in brief: as §1
# [6] = compound: Cc1nc(Nc2n[nH]c3c2CN(C(=O)N[C@H](CN(C)C)c2ccccc2)C3(C)C)c2sccc2n1
# Method in brief: as §1
# dasatinib = compound: Cc1nc(Nc2ncc(C(=O)Nc3c(C)cccc3Cl)s2)cc(N2CCN(CCO)CC2)n1 [dasatinib]
# Method in brief: as §1
# [7] = compound: Cc1ncc(-c2ccnc(Nc3ccc(S(C)(=O)=O)cc3)n2)n1C(C)C
# Method in brief: as §1
# [8] = compound: Cn1cc(-c2ccc3c(c2)CCN3C(=O)Cc2cccc(C(F)(F)F)c2)c2c(N)ncnc21
# Method in brief: as §1
# [9] = compound: Cn1cc(-c2ccc3nnc(C(F)(F)c4ccc5ncccc5c4)n3n2)cn1
# Method in brief: as §1
# tipifarnib = compound: Cn1cncc1[C@@](N)(c1ccc(Cl)cc1)c1ccc2c(c1)c(-c1cccc(Cl)c1)cc(=O)n2C [tipifarnib]
# Method in brief: as §1
# mubritinib = compound: FC(F)(F)c1ccc(/C=C/c2nc(COc3ccc(CCCCn4ccnn4)cc3)co2)cc1 [mubritinib]
# Method in brief: as §1
# Sequence of UniProt O14950 (O14950 whole entry, looked up): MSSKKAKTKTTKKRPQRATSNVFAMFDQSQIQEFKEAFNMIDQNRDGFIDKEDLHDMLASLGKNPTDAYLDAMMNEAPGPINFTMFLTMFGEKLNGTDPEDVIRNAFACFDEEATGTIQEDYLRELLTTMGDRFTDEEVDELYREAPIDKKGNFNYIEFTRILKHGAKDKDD
# Sequence of UniProt P56556 (P56556 whole entry, looked up): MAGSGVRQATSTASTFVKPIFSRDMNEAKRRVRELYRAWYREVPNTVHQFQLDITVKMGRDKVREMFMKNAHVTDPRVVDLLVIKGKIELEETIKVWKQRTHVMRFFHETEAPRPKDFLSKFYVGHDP
# Sequence of UniProt Q7Z3U7 (Q7Z3U7 whole entry, looked up): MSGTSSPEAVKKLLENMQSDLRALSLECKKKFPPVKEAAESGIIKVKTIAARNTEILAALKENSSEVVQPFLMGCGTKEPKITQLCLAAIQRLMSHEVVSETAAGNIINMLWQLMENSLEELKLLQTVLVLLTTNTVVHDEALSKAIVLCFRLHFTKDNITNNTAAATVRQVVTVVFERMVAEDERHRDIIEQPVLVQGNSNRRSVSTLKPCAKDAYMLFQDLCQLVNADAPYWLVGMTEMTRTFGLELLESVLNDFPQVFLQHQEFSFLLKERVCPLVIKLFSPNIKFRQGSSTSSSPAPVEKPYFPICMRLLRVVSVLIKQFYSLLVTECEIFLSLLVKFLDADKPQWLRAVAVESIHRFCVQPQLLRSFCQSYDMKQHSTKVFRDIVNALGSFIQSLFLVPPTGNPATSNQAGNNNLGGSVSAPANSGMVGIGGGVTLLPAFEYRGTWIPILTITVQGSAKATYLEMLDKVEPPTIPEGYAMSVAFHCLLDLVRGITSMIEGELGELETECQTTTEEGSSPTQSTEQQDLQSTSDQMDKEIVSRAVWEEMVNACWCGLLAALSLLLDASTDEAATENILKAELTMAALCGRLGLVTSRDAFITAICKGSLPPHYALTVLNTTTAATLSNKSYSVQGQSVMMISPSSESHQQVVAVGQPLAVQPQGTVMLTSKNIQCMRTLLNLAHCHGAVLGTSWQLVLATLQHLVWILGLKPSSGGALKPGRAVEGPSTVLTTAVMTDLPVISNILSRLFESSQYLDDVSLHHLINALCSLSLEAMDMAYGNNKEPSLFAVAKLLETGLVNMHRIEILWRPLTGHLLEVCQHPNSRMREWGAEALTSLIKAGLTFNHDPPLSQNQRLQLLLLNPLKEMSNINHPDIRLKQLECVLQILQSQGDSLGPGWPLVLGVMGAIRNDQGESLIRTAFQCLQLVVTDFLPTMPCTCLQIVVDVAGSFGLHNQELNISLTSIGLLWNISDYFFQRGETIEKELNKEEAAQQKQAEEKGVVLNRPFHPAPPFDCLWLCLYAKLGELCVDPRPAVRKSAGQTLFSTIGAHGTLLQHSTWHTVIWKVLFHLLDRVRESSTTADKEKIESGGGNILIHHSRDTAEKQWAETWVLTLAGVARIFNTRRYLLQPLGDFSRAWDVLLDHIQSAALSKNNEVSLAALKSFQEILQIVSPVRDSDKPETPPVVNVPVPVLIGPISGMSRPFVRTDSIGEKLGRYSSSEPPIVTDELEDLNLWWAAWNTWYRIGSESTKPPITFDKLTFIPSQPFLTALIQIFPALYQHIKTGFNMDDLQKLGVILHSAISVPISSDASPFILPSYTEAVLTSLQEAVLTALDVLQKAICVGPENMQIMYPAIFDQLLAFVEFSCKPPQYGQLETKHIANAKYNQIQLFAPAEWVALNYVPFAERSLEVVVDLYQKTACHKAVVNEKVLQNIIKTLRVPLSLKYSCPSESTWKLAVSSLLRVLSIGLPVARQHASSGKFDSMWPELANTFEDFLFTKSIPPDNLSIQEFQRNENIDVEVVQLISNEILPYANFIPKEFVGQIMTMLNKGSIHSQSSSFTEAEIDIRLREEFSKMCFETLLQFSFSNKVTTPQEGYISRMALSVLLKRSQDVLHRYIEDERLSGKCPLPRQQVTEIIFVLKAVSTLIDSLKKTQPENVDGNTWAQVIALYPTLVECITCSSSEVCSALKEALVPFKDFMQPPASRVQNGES
# Sequence of UniProt Q96DE0 (Q96DE0 whole entry, looked up): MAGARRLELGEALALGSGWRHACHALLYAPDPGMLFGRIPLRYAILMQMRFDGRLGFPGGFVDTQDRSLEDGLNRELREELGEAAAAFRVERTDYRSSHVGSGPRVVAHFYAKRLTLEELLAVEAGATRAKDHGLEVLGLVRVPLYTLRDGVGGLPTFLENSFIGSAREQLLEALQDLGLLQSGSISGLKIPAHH
# Sequence of UniProt Q9BRA0 (Q9BRA0 whole entry, looked up): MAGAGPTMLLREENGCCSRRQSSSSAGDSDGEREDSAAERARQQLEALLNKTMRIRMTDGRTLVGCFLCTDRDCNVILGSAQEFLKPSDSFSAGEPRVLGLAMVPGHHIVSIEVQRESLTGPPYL
# Sequence of UniProt Q9BRP4 (Q9BRP4 whole entry, looked up): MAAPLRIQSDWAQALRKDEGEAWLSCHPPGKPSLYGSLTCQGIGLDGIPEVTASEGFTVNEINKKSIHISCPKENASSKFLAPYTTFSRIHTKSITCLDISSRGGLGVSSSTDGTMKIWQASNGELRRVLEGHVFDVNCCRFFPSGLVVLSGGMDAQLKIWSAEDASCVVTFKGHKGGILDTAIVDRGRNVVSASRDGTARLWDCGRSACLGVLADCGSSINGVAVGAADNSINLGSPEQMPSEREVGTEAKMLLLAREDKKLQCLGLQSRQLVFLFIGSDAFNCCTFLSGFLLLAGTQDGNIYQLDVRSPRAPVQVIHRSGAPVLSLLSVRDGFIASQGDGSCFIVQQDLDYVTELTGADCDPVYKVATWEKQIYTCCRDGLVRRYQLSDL
# Sequence of UniProt Q969V5 (Q969V5 whole entry, looked up): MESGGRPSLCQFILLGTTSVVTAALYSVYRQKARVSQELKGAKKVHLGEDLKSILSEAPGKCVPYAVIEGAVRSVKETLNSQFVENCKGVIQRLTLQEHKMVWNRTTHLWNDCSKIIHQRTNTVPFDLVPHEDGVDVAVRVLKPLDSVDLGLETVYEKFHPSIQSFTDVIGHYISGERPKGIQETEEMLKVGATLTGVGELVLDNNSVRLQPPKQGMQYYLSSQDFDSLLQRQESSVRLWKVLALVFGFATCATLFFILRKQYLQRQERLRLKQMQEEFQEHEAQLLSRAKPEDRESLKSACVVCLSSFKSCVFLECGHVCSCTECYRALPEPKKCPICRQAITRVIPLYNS
# Sequence of UniProt Q00013 (Q00013 whole entry, looked up): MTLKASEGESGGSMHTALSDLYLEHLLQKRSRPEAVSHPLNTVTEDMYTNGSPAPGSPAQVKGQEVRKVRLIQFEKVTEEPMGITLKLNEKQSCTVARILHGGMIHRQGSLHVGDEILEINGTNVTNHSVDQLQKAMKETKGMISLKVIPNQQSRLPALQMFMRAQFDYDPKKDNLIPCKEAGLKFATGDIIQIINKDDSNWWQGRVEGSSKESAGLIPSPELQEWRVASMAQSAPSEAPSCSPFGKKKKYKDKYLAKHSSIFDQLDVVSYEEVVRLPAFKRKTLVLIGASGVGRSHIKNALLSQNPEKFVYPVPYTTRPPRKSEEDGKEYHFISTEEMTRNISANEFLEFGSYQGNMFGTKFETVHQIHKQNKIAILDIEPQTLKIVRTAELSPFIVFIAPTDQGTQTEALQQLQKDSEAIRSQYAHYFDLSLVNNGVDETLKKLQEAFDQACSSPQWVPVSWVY
Target,log2 fold change [1],log2 fold change (crizotinib),log2 fold change [2],log2 fold change [3],log2 fold change (duvelisib),log2 fold change (gandotinib),log2 fold change (tozasertib),log2 fold change [4],log2 fold change (doramapimod),log2 fold change (ispinesib),log2 fold change (bafetinib),log2 fold change [5],log2 fold change (nilotinib),log2 fold change [6],log2 fold change (dasatinib),log2 fold change [7],log2 fold change [8],log2 fold change [9],log2 fold change (tipifarnib),log2 fold change (mubritinib)
NDUFA6 (UniProt P56556),0.012,-0.044,0.172,-0.078,0.017,-0.22,-0.009,0.098,-0.004,0,0.128,0.301,-0.151,0.021,-0.088,0.027,0.089,0.081,-0.173,0.184
MYL12B (UniProt O14950),-0.016,-0.004,0.019,-0.32 (active),0.088,0.058,0.005,-0.003,0.025,0.097,-0.049,0.042,0.031,0.001,0.001,-0.002,0.117,-0.046,-0.038,0.064
MON2 isoform 5 (UniProt Q7Z3U7),0.044,-0.065,0.081,0.033,0.173,-0.105,0.011,0.171,0.077,-0.055,-0.001,0.026,-0.053,-0.012,-0.132,0.082,0.008,0.006,-0.071,-0.03
NAA38 isoform 2 (UniProt Q9BRA0),0.012,-0.052,0.099,0.018,0.124,-0.004,-0.013,0.015,-0.02,-0.064,0,-0.019,-0.128,0.052,-0.051,-0.066,0.028,-0.047,-0.039,-0.03
NUDT16 (UniProt Q96DE0),0.054,0.052,0.042,-0.169,0.045,0.063,-0.011,0,-0.034,0.067,-0.044,-0.035,0,0.015,0.058,-0.049,0.107,0.019,-0.02,0.049
MPP1 (UniProt Q00013),0.064,-0.092,0.05,0.001,0.007,-0.073,-0.022,0.061,0.023,-0.108,0.043,0.035,0.073,-0.179,-0.086,-0.019,0.047,-0.023,-0.04,0.034
PAAF1 (UniProt Q9BRP4),-0.003,-0.003,0.078,-0.071,0,-0.035,-0.042,0.018,-0.022,0.047,-0.011,-0.01,-0.084,0.058,-0.051,-0.026,0.018,0.016,-0.03,0.017
MUL1 (UniProt Q969V5),-0.023,0.038,0.078,-0.006,-0.042,-0.018,0.083,-0.02,0.056,-0.01,-0.018,0.042,0.004,0.044,0.011,-0.059,0.036,0.016,-0.037,-0.023
